High-throughput results: PubChem BioAssay, National Center for Advancing Translational Sciences (NCATS)
The list is not random: actives were taken first. Their share in the collection is about 19%.
TDP1 cell noCPT = qHTS for Inhibitors of human tyrosyl-DNA phosphodiesterase 1 (TDP1): qHTS in cells in absence of CPT. Potency, µM (top dose mostly 46.2 µM), most hits filed as inhibitors. actives 15% (n = 420,000). DT40 Tdp1-/- hTDP1 cells, no CPT, ATP luminescence, 48 h; note: nearly all actives have a fitted effect of over 55% in size
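Readout: luminescence from CellTiter-Glo after 30 min in the dark at RT. Cells: DT40 Tdp1-/- with stable hTDP1, 400/well. Exposure: compounds alone, ≥48 hr, 37 °C.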
IL-1B inflam inh = inhibitors of inflammasome signaling (IL-1 beta secretion) | THP-1 LPS/ATP IL-1B secretion, AlphaLISA, 16 h; hits give low values | activity change, % at 57.5 µM | AID 743279 | actives 4.7% (n = 360,000); in the data active = activity change below about -50%; inconclusive = mostly about -30% to -49%
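THP-1 cells pretreated 1 hr with compounds (up to 57.5 uM final), then stimulated with LPS (250 ng/mL final) plus ATP (1.25 mM final); secreted IL-1B measured by AlphaLISA after 16 hr, decreased signal indicating inhibition.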
SW480 rerep = induces DNA re-replication in SW480 colon adenocarcinoma cells | SW480 DNA re-replication, Hoechst DNA content imaging, 48 h | Potency, µM (titrated, usually from 46.1 µM), most hits filed as activators | actives 1.8% (n = 340,000); note: nearly all actives have a fitted effect of over 55% in size
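Cells (250 per well) received 23 nL compound or DMSO by pin tool and were kept 48 hr at 37 C, 5% CO2. Nuclei were then stained with Hoechst for 40 min and scanned for DNA content.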
DT40 TDP1 CPT = DT40-hTDP1 cell growth loss with CPT; chicken DT40 Tdp1-/-;hTDP1 cells + 20 nM CPT, ATP luminescence, 48 h; Potency, µM (series often up to 46.2 µM), hits mostly inhibitors; actives 12% (n = 420,000); AID 686979; note: nearly all actives have a fitted effect of over 55% in size
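Chicken DT40 Tdp1-/- cells stably complemented with human TDP1 were seeded at 400 cells/well in medium containing 20 nM camptothecin, exposed to pin-transferred compounds, and grown at 37 °C for at least 48 hr. Viability was read as ATP luminescence.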
Chronic BCR inh = blocks chronic active B-cell receptor signaling. ABC-DLBCL IkBa-CBG/CBR reporter, luminescence ratio, 4 h. Potency, µM (highest dose often 46.1 µM), actives largely listed as inhibitors. actives 0.05% (n = 340,000). AID 493014; active = well fitted inhibition curve with a large enough effect in the signal ratio, with a control signal flat, not every such curve was filed as active; inconclusive = small, poorly fitted or top-dose-only effect, or effect the other way, or a change in a side signal; the % refers to the signal ratio
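Concentration-response series (up to 46 uM) were applied to TMD8 dual-reporter cells for 4 h at 37C with doxycycline. Green/red ratio, after filter-overlap correction, defined %Activity; red signal alone was normalised to basal cells and zero luminescence.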
MCF10A rerep = induces DNA re-replication in MCF 10a normal breast cells; MCF 10A DNA re-replication, Hoechst nuclear intensity, 48 h; Potency, µM (highest dose often 46.1 µM), hits mostly activators; actives 2.9% (n = 350,000); note: nearly all actives have a fitted effect of over 50% in size
Of the large screens only hits and unclear results are named; the others gave an inactive call. Unless noted, calls come from the whole dose curve; as a rule, active = well fitted curve in the direction sought with a large enough effect; inconclusive = small, poorly fitted or top-dose-only effect, or another doubt; inactive = no such curve, though single readings can be large; an effect the other way counts as inactive or inconclusive.

Cc1ccc(SCC(=O)Nc2cccc(-c3nnc(-c4ccco4)o3)c2)cc1	TDP1 cell noCPT inconclusive, DT40 TDP1 CPT 18.4µM
Cc1ccc(O)c(NC(=O)c2cccc(NC(=O)c3ccco3)c2)c1	TDP1 cell noCPT 23µM, DT40 TDP1 CPT inconclusive, Chronic BCR inh inconclusive
COC(=O)c1cccc(NC(=S)Nc2ccc(Cl)c(Cl)c2)c1	TDP1 cell noCPT 26µM, IL-1B inflam inh -65, MCF10A rerep inconclusive
O=C(Nc1cccc(C(=O)N2CCOCC2)c1)C1CCCC1	none (no result: Chronic BCR inh)
COc1ccc(S(=O)(=O)Nc2ccc(Nc3ccccc3)cc2)cc1	TDP1 cell noCPT inconclusive, DT40 TDP1 CPT 21µM (no result: Chronic BCR inh)
CCOC(=O)Cc1cc(=O)[nH]c(Nc2nc3ccccc3o2)n1	TDP1 cell noCPT inconclusive, DT40 TDP1 CPT inconclusive, Chronic BCR inh inconclusive
C1=CC2c3ccccc3NC(c3ccncc3)C2C1 (configuration not stated)	TDP1 cell noCPT inconclusive, IL-1B inflam inh -107.0, DT40 TDP1 CPT inconclusive
FC(F)(F)c1nnc2c(Sc3ccc(Cl)cc3)nc3ccccc3n12	TDP1 cell noCPT 1.84µM, IL-1B inflam inh -52.0, SW480 rerep inconclusive, DT40 TDP1 CPT 2.59µM
Cc1nnc2c(SC(C)C)nc3ccccc3n12	TDP1 cell noCPT inconclusive, DT40 TDP1 CPT inconclusive
COc1ccc(CCN(C)C2CCCN(S(=O)(=O)c3ccccc3)C2)cc1OC (configuration not stated)	SW480 rerep inconclusive
CC(C)C[C@H]1CN=C(Nc2ccccc2)N1CC(C)C	none
CCCN(CC(=O)Nc1ccc(C(N)=O)cc1)CC(=O)Nc1ccc(F)c(F)c1F	none
FC(F)(F)c1nc2ccccc2c2nc3ccccc3n12	Chronic BCR inh inconclusive
O=[N+]([O-])c1ccc2nc(SCc3ccccc3Cl)sc2c1	TDP1 cell noCPT inconclusive, DT40 TDP1 CPT inconclusive, Chronic BCR inh inconclusive, MCF10A rerep 13µM
CC(=O)N1CCc2cc(CNS(=O)(=O)c3ccc(F)cc3)ccc21	none (no result: IL-1B inflam inh, SW480 rerep, Chronic BCR inh, MCF10A rerep)
CCOC(=O)N1CCC(NC(=O)c2cnn(-c3ccccc3)c2C2CCN(C(=O)OC(C)(C)C)CC2)CC1	none (no result: IL-1B inflam inh, SW480 rerep, Chronic BCR inh, MCF10A rerep)
CCOc1ccc(N(C)S(=O)(=O)c2ccc(C)c(C(=O)NCCc3ccc(OC)cc3)c2)cc1	TDP1 cell noCPT inconclusive, SW480 rerep inconclusive, DT40 TDP1 CPT 23.1µM
Cc1nnc(N2CCC(C(=O)N3CCCCC3)CC2)c2nn(-c3ccccc3)c(C)c12	TDP1 cell noCPT inconclusive (no result: IL-1B inflam inh, SW480 rerep, Chronic BCR inh, MCF10A rerep)
COC(=O)c1cc(NC(=O)c2ccc3c(c2)NC(=O)c2ccccc2S3)cc(C(=O)OC)c1	TDP1 cell noCPT 6.5µM, DT40 TDP1 CPT 4.6µM (no result: IL-1B inflam inh, SW480 rerep, MCF10A rerep)
Cc1nc(/C(N)=N/OC(=O)Cc2ccccc2)no1	Chronic BCR inh inconclusive
CN(CC(=O)N1CCCC1)S(=O)(=O)c1ccc2ccccc2c1	TDP1 cell noCPT 21µM, DT40 TDP1 CPT inconclusive
CCN1CC(CN(C)Cc2nc(Cc3ccccc3)no2)CC1=O (configuration not stated)	none
COc1cc(C(C)=O)ccc1COc1ccc(C(=O)OCC(=O)NC2CCS(=O)(=O)C2)cc1OC (configuration not stated)	TDP1 cell noCPT 20.6µM, DT40 TDP1 CPT inconclusive, Chronic BCR inh inconclusive
Cc1ccccc1CNC(=O)Cc1ccc(NC(=O)N2CCCCc3ccccc32)cc1	TDP1 cell noCPT 18.4µM, DT40 TDP1 CPT inconclusive (no result: IL-1B inflam inh, SW480 rerep, Chronic BCR inh, MCF10A rerep)
